SMILES strings stand for the structures.

The assay has as its system HepG2. Briefly: GSK_TCMDC: Percent inhibition of human HepG2 cell line. Test compounds present at 10uM. Type of assay: functional.
Consider `CCOc1ccc(N2CCN(CCCCNC(=O)c3ccc(NC(=O)c4ccc(Cl)cc4)cc3)CC2)c(OCC)c1`, for which the Inhibition was 36%.
`Br.CN(CCON1C(=N)N=C(N)NC1(C)C)c1ccccc1` gave an Inhibition of 64%.
In turn, `CCN(CC)CCNc1ccc(Nc2ccnc3cc4ccccc4cc23)cc1` showed an Inhibition of 36%.
`COc1ccc(C23Oc4cc(OC)cc(OC)c4C2(O)C2(CC3c3ccccc3)SCCCS2)cc1` (configuration not stated) displayed an Inhibition of 39%.
The compound `O=C(Nc1cccc(C(F)(F)F)c1)c1cccc(S(=O)(=O)NCC2CCCN(CC3CCCCC3)C2)c1.O=C(O)C(F)(F)F` (configuration not stated) displayed an Inhibition of 17%.
Compound `CN1CCCc2ccc(NC(=O)c3ccc(-c4cc(C(F)(F)F)nn4C)s3)cc2C1.O=C(O)C(F)(F)F` came in with an Inhibition of 16%.
Compound `COc1cc2c(cc1C(F)(F)F)N(C(=O)Nc1cc(-c3ccncc3)cc(-c3cccnc3)c1)CC2` yielded an Inhibition of 64%.
`CS(=O)(=O)O.NC1=NC(CCc2ccccc2)N(c2ccccc2)C(N)=N1` (configuration not stated) came in with an Inhibition of 1%.
Under `O=C(NCC1CC1)C1CCN(C(c2ccccc2)c2cc(F)cc(F)c2)CC1` (configuration not stated) stands 0%.
With `Cc1ccc(-c2nn3c(O)c4c(nc3c2C)CCCC4)cc1`, the Inhibition worked out at 16%.
In turn, `CC(C)(C)C/C=C\c1ccc(C(=O)NCC2CC2)cc1` gave an Inhibition of 0%.
`CN1CCC(NCc2ccc(-c3cnc(NCc4ccccc4)nc3)cc2)CC1.O=C(O)C(F)(F)F`: the Inhibition came out at 23%.
Compound `Nc1nc(N)c2cc(NC(=O)c3ccc(Cl)c(Cl)c3)ccc2n1` showed an Inhibition of 100%.
As for `CCCCCN1CCCC(NS(=O)(=O)c2ccc(C(=O)Nc3ccc(C(F)(F)F)cc3)cc2)C1.O=C(O)C(F)(F)F` (configuration not stated), the Inhibition came to 41%.
Consider `COc1ccc(Cl)cc1N1CCN(CCCNC(=O)c2ccc(-c3nc4cc5ccccc5cc4[nH]3)c(F)c2)CC1`, for which the Inhibition worked out at 12%.
Compound `COc1ccc(CNC(=O)NC2CCN(c3ccnc(Nc4ccc(F)cc4)n3)C2)cc1` (configuration not stated) yielded an Inhibition of 4%.
In the case of `CN(C)CCCNC(=O)c1ccccc1Sc1ccccc1C#N.Cl`, the Inhibition stood at 11%.
`Cc1cccc2nc(-c3ccc(-c4ccc(CNCCc5ccncc5)cc4)cc3)[nH]c12.O=C(O)C(F)(F)F`: the Inhibition is reported as 34%.
In turn, `CCCCNC(=O)[C@H](CC1CCCCC1)NC(=O)c1ccc(O)c(-c2ccc(Cl)c(Cl)c2)c1` returned an Inhibition of 0%.
The compound `O=C(NC1CC1)c1ccc(N2CCN(Cc3ccc(Cl)cc3)CC2)nc1.O=C(O)C(F)(F)F` displayed an Inhibition of 16%.
In the case of `O=C(/C=C/c1ccc(Cl)c(Cl)c1)NC1CCC(CN2CCC(c3nc4cccnc4[nH]3)CC2)CC1` (configuration not stated), the Inhibition amounted to 7%.
In turn, `Cc1cc(N[C@@H](Cc2ccccc2)C(=O)Nc2ccccc2)nc(NCCc2ccccc2)n1.O=C(O)C(F)(F)F` yielded an Inhibition of 8%.
`CCN1CCC(N2CCC(C(=O)Nc3cccc(-c4cccc(Cl)c4)c3)CC2)CC1` yielded an Inhibition of 54%.
For `N#Cc1cncc(-c2nc3c(N4CCCC(N)C4)cccc3n2CCNCc2ccccc2)c1.O=C(O)C(F)(F)F` (configuration not stated), the Inhibition is listed as 8%.
For `Cc1c(C(=O)N2CCCC(C(F)(F)F)C2)sc2cccc(F)c12` (configuration not stated), the Inhibition is recorded as 0%.
As to `CCN1C(c2ccc(Cl)cc2)C(CNCc2ccccc2O)CC1(C)CO` (configuration not stated), the Inhibition was found to be 47%.
For the compound `CNC(=O)NC1=NC(C)(C)N(OCCCOc2cc(Cl)c(Cl)cc2Cl)C(N)=N1`, the Inhibition amounted to 7%.
With `CCC(=O)N(c1ccccc1)C1CCN(CCCC(NC(=O)c2cc(C(F)(F)F)cc(C(F)(F)F)c2)c2ccc(Cl)c(Cl)c2)CC1` (configuration not stated), the Inhibition is 24%.
In turn, `CC(C)(C)c1ccc(-c2cc3c(ccc4nc(N)nc(N)c43)[nH]2)cc1` came in with an Inhibition of 100%.
With `Cl.Nc1nc(Nc2cccc(O)c2)nc2ccccc12` the figure was 25%; with `Cc1nnsc1C(=O)Nc1ccc(-c2ccc(-c3nc4cccc(C)c4[nH]3)s2)cc1`, 63%; with `Oc1ccc(C=NNC(S)=Nc2cccc3ccccc23)c(O)c1`, 8%.
The compound `C=CCOC(=O)N1CCC(CNCc2cccc(-c3cccc(-c4nc5ccccc5[nH]4)c3)c2)C1.O=C(O)C(F)(F)F` (configuration not stated) yielded an Inhibition of 16%.
Compound `CS(=O)(=O)NCCCNCc1ccc(-c2cccc(-c3nc4cc(F)ccc4[nH]3)c2)cc1.O=C(O)C(F)(F)F` yielded an Inhibition of 15%.
Regarding `CCN(CC)CCN(Cc1ccc(-c2ccc(C(F)(F)F)cc2)cc1)C(=O)Cn1c(CCc2c(F)cccc2F)nc(=O)c2ccccc21.O=C(O)C(O)C(O)C(=O)O`, the Inhibition is given as 36%.
Take `CN1CCN(c2ccnc3ccc(NC(=O)c4ccc(Cl)c(Cl)c4)cc23)CC1`: the Inhibition came out at 4%.
`O=C(/C=C/c1ccc(Cl)c(Cl)c1)NCCCCCN1CCCN(C(=O)Nc2ccc(Cl)cc2)CC1` showed an Inhibition of 21%.

(Values after ChEMBL document CHEMBL1157539, “Thousands of chemical starting points for antimalarial lead identification” (Nature, 2010).)
